Laboratory results: PubChem BioAssay (NCI)
The panel holds about 83,000 compounds, 20% with a hit somewhere; the sample as a whole holds those more often.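 48-hour exposure, single concentration, 96-well plates; percent growth endpoint where 0 means no net growth. Active: below 10.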 Values without a mark were called inactive. The source made the active and inactive calls.

tested on: LOX IMVI melanoma; assay: NCI-60 one-dose screen, 48 h (100 = growth as untreated, 0 = no growth, -100 = all killed); conditions: 10 µM unless noted

| SMILES | growth |
| --- | --- |
| CC(=O)N1N=C(c2ccc(Cl)cc2)CC1c1c(C)nn(-c2ccccc2)c1N(C)Cc1ccccc1 (centres undefined) | 84.1% |
| CC1(C)CC2(C)CC(=O)C1C(C(=O)O)C2C(=O)O (centres undefined) | 101% |
| COc1ccc(-c2cnc(SCC(=O)Nc3ccc(-c4nc5ccccc5s4)cc3)n2-c2ccc(OC)cc2)cc1 | 95.2% |
| COc1ccc2c(c1)[n+](=O)c(C(=O)/C=C/c1cc(OC)c(OC)c(OC)c1)c(C)n2[O-] | 55.1% |
| Nc1c(C(=O)Nc2cccc(Cl)c2)sc2nc3c(cc12)C(O)CCC3 (centres undefined) | 48.1% |
| COc1cccc(-c2nc(-c3ccc(N)cc3)co2)c1 | 97% |
| O=C(Nc1ccccc1S)c1ccccc1 | 84.9% |
| COc1ccc2c(c1)c(CC(=O)[Se]C)c(C)n2C(=O)c1ccc(Cl)cc1 | -69.5% (active) |
| Nc1nc(SCc2cccnc2)c2ncn(C3OC(CO)C(O)C3O)c2n1 (centres undefined) | 102% |
| O=C1c2cc3c(cc2-c2c1c1ccc(Cl)cc1c(=O)n2CCCNCCO)OCO3 | -89.2% (active) |
| N#Cc1c(NC(=O)c2ccco2)[n+]([O-])c2cc(Cl)c(Cl)cc2[n+]1[O-] | 90.5% |
| Cc1[nH]ccc2cc3nc4ccccc4c3cc12 | 12% |
| C=C1CC[C@@H]2[C@](C)(COC(C)=O)[C@H](OC(C)=O)CC[C@@]2(C)[C@@H]1CC(NCc1ccccc1)C1=CCOC1=O (some centres undefined) | 44.6% |
| COC(=O)c1cc2oc(/C=N\NC(=O)c3cc4oc(C)c(C)c4[nH]3)cc2[nH]1 | 107% |
